In PubChem BioAssay (NCI):
Several values for one entry are separate records, joined by “and”; a condition that tells them apart may be missing. Equal values may be shown once. This is part of a sample that, as a whole, favours compounds with a hit. Of some 83,000 tested, about 20% had one in any assay.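 A percent growth of 40 corresponds to 60% growth inhibition; 0 means no net growth; -100 means all cells died. Active threshold: below 10.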 Activity calls are given as the source filed them.

tested on: NCI-H522 lung; experiment: NCI-60 one-dose screen, 48 h (100 = growth as untreated, 0 = no growth, -100 = all killed); conditions: 10 µM unless noted

Structure (SMILES) | growth
O=C(CSc1nc2ccccc2c(=O)[nH]1)Nc1ccccc1C(=O)O | 107% (inactive)
Cn1cc(-c2cc(N)n3nc(-c4c[nH]c5ccccc45)cc3n2)c2ccccc21 | -85.1% (active)
Cc1cccc(/C=C/c2ccc(NC(=S)NCCCCN(C)C)cc2)c1 | -73.7% (active)
Cc1ccc(N=Nc2c(N)nn3c(-c4cc5ccccc5oc4=O)ccnc23)cc1 | 64.9% (inactive)
O=C(Nc1nc2ccccc2s1)Nc1ccccc1Cl | 64.1% (inactive)
COc1ccc(NC(=O)CSc2nnc(-c3ccc(-c4nc5ccc(Cl)cc5[nH]4)cc3)o2)cc1 | 6.93% (active)
O=C1Nc2cc(-c3ccc(NS(=O)(=O)c4ccc(C(F)(F)F)cc4)cc3)ccc2/C1=C/c1ccc[nH]1 | -18.4% (active)
COc1ccc(Nc2nnc(-c3c[nH]c4ccccc34)o2)cc1 | 32.2% (inactive)
Cn1cc(-c2cc(N)n3nc(-c4c[nH]c5ccc(F)cc45)cc3n2)c2cccnc21 | -68.8% (active)
O=C(NN1C(=O)/C(=C/C=C/c2ccc([N+](=O)[O-])o2)SC1=S)c1ccc([N+](=O)[O-])cc1 | -88.7% (active)
CN1C(=O)/C(=C/c2ccco2)S/C1=N/c1nccs1 | 100% (inactive)
N#C/C(=C/c1ccc([N+](=O)[O-])cc1)c1nnc(NC(=O)c2ccc(-n3c(=O)[nH]c4ccccc4c3=O)cc2)s1 | 108% (inactive)
O=C(CSc1nnc(-c2ccc(-c3nc4ccc(Cl)cc4[nH]3)cc2)o1)Nc1ccccc1 | -3.89% (active)
Cc1cccc(NCC(=O)N2CCN(c3ncnc4c3cnn4-c3ccccc3)CC2)c1 | -6.93% (active)
O=C(N/N=C/c1ccc(Br)o1)c1[nH]c2ccc(Br)cc2c1-c1ccccc1 | -61.5% (active)
CCCCCCCCc1ccc(C(=O)Nc2ccc(C)c(OP(=O)(O)O)c2)cc1 | 82.1% (inactive)
Cn1cc(-c2cc3nc(-c4cn(C)c5ncc(Br)cc45)cc(N)n3n2)c2cc(F)ccc21 | 2.15% (active)
O=C1Nc2ccccc2/C1=C/C(=O)c1cc2ccccc2oc1=O | -34.9% (active)
c1n[nH]cc1-c1nc2ccc3cn[nH]c3c2c2c1CCCC2 | 70.7% (inactive)

Structure (SMILES) | growth
CN1C(=O)C(O)(CC(=O)c2cc3ccccc3oc2=O)c2ccccc21 (stereo unspecified) | 92.7% (inactive)
O=C(CCl)Nc1ccc(C(=O)/C=C/c2cc3ccccc3nc2Cl)cc1 | -62.9% (active) and 76.9% (inactive)
Cc1cc(C2(c3cc(C)c(OCC(O)CNc4c(C)n(C)n(-c5ccccc5)c4=O)cc3C(C)C)OC(=O)c3ccccc32)c(C(C)C)cc1OCC(O)CNc1c(C)n(C)n(-c2ccccc2)c1=O (stereo unspecified) | 8.24% (active)
Cn1cc(-c2cc(N)n3nc(-c4c[nH]c5ccccc45)cc3n2)c2cc(Br)ccc21 | -74.7% (active)
CCC(=O)c1c2c(c3ccc4c5ccccc5ccc4n13)C(=O)c1ccccc1C2=O | 86.8% (inactive)
CS(=O)(=O)Nc1cc(-c2ccc3ncnc(Nc4ccc(OCc5cccnc5)c(Cl)c4)c3c2)cnc1Cl | -4.01% (active)
Cn1cc(-c2cc(N)n3nc(-c4c[nH]c5ccccc45)cc3n2)c2cc(Cl)ccc21 | -71.9% (active)
COc1ccc(N=Nc2c(N)nn3c(N)c(C#N)c(-c4ccc(C)cc4)nc23)cc1 | 48.9% (inactive)
COc1ccc(C(=O)/C=C/c2ccc3c(c2)OCCO3)cc1S(N)(=O)=O | 43.8% (inactive)
CCCCC[C@@H]1C/C=C(\C)[C@@H](O)C(C)(C)C(=O)[C@@H](C)/C=C(\C)[C@@H]2C[C@H](O)C[C@](O)(CC(=O)O1)O2 | 12.5% (inactive)
CC(C)(C)c1ccc(OCc2nc3ccccc3n2-c2cccc(N)c2)cc1 | 74.5% (inactive) and 103% (inactive)
O=C1/C(=C/c2cnc(-c3ccccc3)s2)SC(=S)N1Cc1ccc2c(c1)OCO2 | 47.5% (inactive)
COc1ccc(NC2=C(I)C(=O)C(C)=C(C)C2=O)cc1 | 18.5% (inactive)
COc1ccc(-c2nnc3c(/C=C/c4ccc(Br)cc4)nc4ccccc4n23)cc1 | -79.9% (active)
C[C@H]1[C@@H](CC(=O)N[C@@H](Cc2coc3ccccc23)B(O)O)O[C@@H]2OC3(C)CC[C@H]4[C@H](C)CC[C@@H]1[C@@]24O3 | -50% (active)
O=C(NNC(=S)NC(=O)c1ccccc1)c1ccc(OCc2nc3ccc(Cl)cc3[nH]2)cc1 | 1.39% (active)
CC1=C(C)C(=O)C(NCCN2CCOCC2)=C(Br)C1=O | -18.4% (active)
N#Cc1ccc(C(=O)NNC(=O)CSc2nc3sc4c(c3c(=O)n2-c2ccc(Cl)cc2)CCCC4)cc1 | 61.5% (inactive)
CCCCCCCOc1ccc(S(=O)(=O)Nc2ccc(C)c(F)c2C(=O)O)cc1 | 84.3% (inactive)

tested on: A549/ATCC NSCLC; experiment: as above; conditions: 10 µM unless noted

Structure (SMILES) | growth
O=C(CSc1nc2ccccc2c(=O)[nH]1)Nc1ccccc1C(=O)O | 112% (inactive)
Cn1cc(-c2cc(N)n3nc(-c4c[nH]c5ccccc45)cc3n2)c2ccccc21 | -75.2% (active)
Cc1cccc(/C=C/c2ccc(NC(=S)NCCCCN(C)C)cc2)c1 | -57.9% (active)
Cc1ccc(N=Nc2c(N)nn3c(-c4cc5ccccc5oc4=O)ccnc23)cc1 | 45.1% (inactive)
O=C(Nc1nc2ccccc2s1)Nc1ccccc1Cl | 74.5% (inactive)
COc1ccc(NC(=O)CSc2nnc(-c3ccc(-c4nc5ccc(Cl)cc5[nH]4)cc3)o2)cc1 | 1.75% (active)
O=C1Nc2cc(-c3ccc(NS(=O)(=O)c4ccc(C(F)(F)F)cc4)cc3)ccc2/C1=C/c1ccc[nH]1 | 18.7% (inactive)
COc1ccc(Nc2nnc(-c3c[nH]c4ccccc34)o2)cc1 | 89.3% (inactive)
Cn1cc(-c2cc(N)n3nc(-c4c[nH]c5ccc(F)cc45)cc3n2)c2cccnc21 | -87.1% (active)
O=C(NN1C(=O)/C(=C/C=C/c2ccc([N+](=O)[O-])o2)SC1=S)c1ccc([N+](=O)[O-])cc1 | -93% (active)
CN1C(=O)/C(=C/c2ccco2)S/C1=N/c1nccs1 | 107% (inactive)
N#C/C(=C/c1ccc([N+](=O)[O-])cc1)c1nnc(NC(=O)c2ccc(-n3c(=O)[nH]c4ccccc4c3=O)cc2)s1 | 102% (inactive)
O=C(CSc1nnc(-c2ccc(-c3nc4ccc(Cl)cc4[nH]3)cc2)o1)Nc1ccccc1 | -31.9% (active)
Cc1cccc(NCC(=O)N2CCN(c3ncnc4c3cnn4-c3ccccc3)CC2)c1 | 65.3% (inactive)
O=C(N/N=C/c1ccc(Br)o1)c1[nH]c2ccc(Br)cc2c1-c1ccccc1 | -4.05% (active)
CCCCCCCCc1ccc(C(=O)Nc2ccc(C)c(OP(=O)(O)O)c2)cc1 | 105% (inactive)
Cn1cc(-c2cc3nc(-c4cn(C)c5ncc(Br)cc45)cc(N)n3n2)c2cc(F)ccc21 | 0.571% (active)
O=C1Nc2ccccc2/C1=C/C(=O)c1cc2ccccc2oc1=O | 106% (inactive)
c1n[nH]cc1-c1nc2ccc3cn[nH]c3c2c2c1CCCC2 | 95.1% (inactive)

Structure (SMILES) | growth
CN1C(=O)C(O)(CC(=O)c2cc3ccccc3oc2=O)c2ccccc21 (stereo unspecified) | 111% (inactive)
O=C(CCl)Nc1ccc(C(=O)/C=C/c2cc3ccccc3nc2Cl)cc1 | 72.4% (inactive) and 60.8% (inactive)
Cc1cc(C2(c3cc(C)c(OCC(O)CNc4c(C)n(C)n(-c5ccccc5)c4=O)cc3C(C)C)OC(=O)c3ccccc32)c(C(C)C)cc1OCC(O)CNc1c(C)n(C)n(-c2ccccc2)c1=O (stereo unspecified) | 22.4% (inactive)
Cn1cc(-c2cc(N)n3nc(-c4c[nH]c5ccccc45)cc3n2)c2cc(Br)ccc21 | -50% (active)
CCC(=O)c1c2c(c3ccc4c5ccccc5ccc4n13)C(=O)c1ccccc1C2=O | 31.7% (inactive)
CS(=O)(=O)Nc1cc(-c2ccc3ncnc(Nc4ccc(OCc5cccnc5)c(Cl)c4)c3c2)cnc1Cl | 45.6% (inactive)
Cn1cc(-c2cc(N)n3nc(-c4c[nH]c5ccccc45)cc3n2)c2cc(Cl)ccc21 | -37.8% (active)
COc1ccc(N=Nc2c(N)nn3c(N)c(C#N)c(-c4ccc(C)cc4)nc23)cc1 | 43.3% (inactive)
COc1ccc(C(=O)/C=C/c2ccc3c(c2)OCCO3)cc1S(N)(=O)=O | 47.6% (inactive)
CCCCC[C@@H]1C/C=C(\C)[C@@H](O)C(C)(C)C(=O)[C@@H](C)/C=C(\C)[C@@H]2C[C@H](O)C[C@](O)(CC(=O)O1)O2 | 36.8% (inactive)
CC(C)(C)c1ccc(OCc2nc3ccccc3n2-c2cccc(N)c2)cc1 | 66.6% (inactive) and 107% (inactive)
O=C1/C(=C/c2cnc(-c3ccccc3)s2)SC(=S)N1Cc1ccc2c(c1)OCO2 | 101% (inactive)
COc1ccc(NC2=C(I)C(=O)C(C)=C(C)C2=O)cc1 | 83.8% (inactive)
COc1ccc(-c2nnc3c(/C=C/c4ccc(Br)cc4)nc4ccccc4n23)cc1 | 75.8% (inactive)
C[C@H]1[C@@H](CC(=O)N[C@@H](Cc2coc3ccccc23)B(O)O)O[C@@H]2OC3(C)CC[C@H]4[C@H](C)CC[C@@H]1[C@@]24O3 | 31.6% (inactive)
O=C(NNC(=S)NC(=O)c1ccccc1)c1ccc(OCc2nc3ccc(Cl)cc3[nH]2)cc1 | -29.2% (active)
CC1=C(C)C(=O)C(NCCN2CCOCC2)=C(Br)C1=O | 87.6% (inactive)
N#Cc1ccc(C(=O)NNC(=O)CSc2nc3sc4c(c3c(=O)n2-c2ccc(Cl)cc2)CCCC4)cc1 | 61.9% (inactive)
CCCCCCCOc1ccc(S(=O)(=O)Nc2ccc(C)c(F)c2C(=O)O)cc1 | 103% (inactive)
